An excerpt weighted towards active compounds, which were near 8% of everything screened.
ELG1 DNA repair: blocks ELG1-dependent DNA repair in HEK293T cells; HEK293T ELG1-luciferase reporter, luminescence, 16 h; DNA damage induced by 5-fluorouridine; Potency, µM (highest dose often 46.1 µM), for the others: at the highest dose activity change, negative = inhibition, most hits filed as inhibitors; 330,000 compounds, 2.3% hits; AID 504467; also: potency is read from the fitted curve at half-maximal effect; nearly all actives have a fitted effect of over 55% in size
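In this reporter screen, reduction of luminescence relative to DMSO vehicle indicated activity. Compounds and 5-fluorouridine were added together to 2,000 cells per well, incubated for 16 hr at 37 °C, then developed with ONE-Glo.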
TSHR antag: blocks TSH signaling through the human TSH receptor | AID 504810 | TSHR-expressing cells, TSH-stimulated cAMP HTRF, 2 h; hits give low values | 330,000 compounds, 0.2% hits | activity change, negative = inhibition, % at 11.5 µM;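 active = activity change below a set negative limit, meaning inhibition stronger than a set level, cut at about -70% in these data; inconclusive = activity change between two set negative limits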
Target sequence (P16473 whole entry, looked up): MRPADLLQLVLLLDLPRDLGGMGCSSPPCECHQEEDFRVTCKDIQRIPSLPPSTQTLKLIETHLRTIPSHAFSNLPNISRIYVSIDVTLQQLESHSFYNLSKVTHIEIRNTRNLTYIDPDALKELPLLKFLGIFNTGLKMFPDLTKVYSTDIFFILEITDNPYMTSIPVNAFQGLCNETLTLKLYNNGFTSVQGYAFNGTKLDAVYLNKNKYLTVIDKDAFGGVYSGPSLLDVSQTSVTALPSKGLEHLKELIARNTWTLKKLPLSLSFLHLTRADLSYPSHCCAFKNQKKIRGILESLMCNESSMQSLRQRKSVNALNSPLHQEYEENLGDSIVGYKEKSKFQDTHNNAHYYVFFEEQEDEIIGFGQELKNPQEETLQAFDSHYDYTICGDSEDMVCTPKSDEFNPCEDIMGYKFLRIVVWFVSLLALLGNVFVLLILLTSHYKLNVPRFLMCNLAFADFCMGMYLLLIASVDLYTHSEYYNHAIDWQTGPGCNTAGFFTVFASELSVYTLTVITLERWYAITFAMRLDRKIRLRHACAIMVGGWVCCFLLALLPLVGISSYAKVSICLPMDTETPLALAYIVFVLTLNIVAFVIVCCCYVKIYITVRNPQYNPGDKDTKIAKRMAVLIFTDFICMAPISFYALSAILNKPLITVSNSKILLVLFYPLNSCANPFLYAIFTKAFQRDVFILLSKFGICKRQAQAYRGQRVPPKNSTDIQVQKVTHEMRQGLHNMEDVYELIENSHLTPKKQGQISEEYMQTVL
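TSHR-expressing cells were treated with compounds, then stimulated with TSH at EC80 (4nM final) for 2 hours at 37 deg C. Cellular cAMP was measured by HTRF competition between lysate cAMP and cAMP-d2 for a cryptate-labelled anti-cAMP antibody.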
FBPA coupling cs: counter-screen for Giardia aldolase inhibitors: coupling enzyme system. coupling enzyme system counterscreen, AmpLite Red fluorescence. activity change, negative = inhibition, % at 58.2 µM, hits read low. 290,000 compounds, 0.67% hits. AID 2472; in the data active = activity change below about -30%
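Counterscreen of the coupled detection system alone, without aldolase: glyceraldehyde-3-phosphate coupling enzymes plus AmpLite Red readout. Compounds at 57.5 uM final, 10 min RT preincubation, 20 min RT reaction, fluorescence 525/598 nm.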
VP16 counter: Gal4-VP16 reporter inhibition counter-screen; Drosophila S2 Gal4-VP16 UAS-luciferase, luminescence, 20 h; Potency, µM (series often up to 53.6 µM), inactives show at the highest dose activity, negative = inhibition, usual class: inhibitors; 310,000 compounds, 3.5% hits;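 also: Gal4-VP16 expression switched on by copper sulfate through the metallothionein promoter; potency is read from the fitted curve at half-maximal effect; nearly all actives have a fitted effect of over 50% in size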
RORgamma inh: inhibitors of mouse ROR gamma transcriptional activity. Drosophila S2 Gal4-RORgamma UAS-luciferase reporter, 20 h. P51450. Potency, µM (doses to about 53.6 µM), inactives show at the highest dose activity change, negative = inhibition, usual class: inhibitors. 310,000 compounds, 5.4% hits; also: potency is read from the fitted curve at half-maximal effect; nearly all actives have a fitted effect of over 60% in size
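Luminescence from a UAS-regulated Photinus luciferase reporter in stably transfected Drosophila Schneider cells is measured; decreased signal marks ROR gamma inhibition. Fusion expression is induced by 700 uM copper sulfate for 20 hr.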
ELG1 FLuc counter: luciferase inhibition in cell-free luciferin readout for ELG1 hits; shares compounds with ELG1 DNA repair; cell-free firefly luciferase luminescence counter-screen, ViewLux; Potency, µM (titrated, usually from 46.1 µM), inactives show at the top dose activity change, negative = inhibition, usual class: inhibitors; 350 compounds, 3% hits; AID 624247; also: potency is read from the fitted curve at half-maximal effect
ELG1-Luc inh: inhibits ELG1-dependent DNA repair in HEK293T cells, confirmed | shares compounds with ELG1 DNA repair | HEK293T ELG1-luciferase levels, luminescence; cells co-treated with 5-fluorouridine | Potency, µM (highest dose often 46.1 µM), inactives show at the highest dose activity change, negative = inhibition, hits mostly inhibitors | 670 compounds, 68% hits | AID 624248; also: potency is read from the fitted curve at half-maximal effect; nearly all actives have a fitted effect of over 55% in size
ELG1 MMS Luc: confirmation of human ELG1 repair inhibitors, MMS stimulated | shares compounds with ELG1 DNA repair | HEK293T luciferase-tagged ELG1 level, MMS stimulated | Potency, µM (titrated, usually from 46.1 µM), for the others: top-dose activity change, negative = inhibition, most hits filed as inhibitors | 670 compounds, 53% hits; also: potency is read from the fitted curve at half-maximal effect; nearly all actives have a fitted effect of over 60% in size
ELG1 5FU viab: confirmation of ELG1 repair inhibitors: viability with 5FU; shares compounds with ELG1 DNA repair; cell viability with 5-FU, ELG1-dependent repair; Potency, µM (highest dose often 46.1 µM), for the others: at the highest dose activity change, negative = viability loss, hits mostly cytotoxic; 670 tested, under 10 active; AID 624250;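 also: ELG1-luc HEK293T cells cotreated with 5-fluorouridine at 10 µM final; potency is read from the fitted curve at half-maximal effect; viability measured 16 h after compound addition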
ELG1 MMS cell: confirmation of ELG1 repair inhibitors: viability with MMS. shares compounds with ELG1 DNA repair. Cell viability with MMS, ELG1-dependent DNA repair. Potency, µM (titrated, usually from 46.1 µM), for the others: at the top dose activity change, negative = viability loss, hits mostly cytotoxic. 670 compounds, 33% hits. AID 624251;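 also: ELG1-luc HEK293T cells co-treated with 10 µM MMS; potency is read from the fitted curve at half-maximal effect; viability read 16 h after compound addition; nearly all actives have a fitted effect of over 60% in size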
ELG1 unstim viab: unstimulated viability counter-screen for ELG1 repair hits | 900 compounds, 8% hits | shares compounds with ELG1 DNA repair | AID 624252 | cell viability counter-screen, unstimulated, luminescence | Potency, µM (titrated, usually from 45.9 µM), inactives show at the top dose activity change, negative = loss of viability, hits mostly cytotoxic;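 also: potency is read from the fitted curve at half-maximal effect; compound exposure lasted 16 hours before reading; nearly all actives have a fitted effect of over 55% in size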
FLuc enzyme: counter-screen for ELG1 repair inhibitors: firefly luciferase inhibition. shares compounds with ELG1 DNA repair. purified firefly luciferase, luminescence counter-screen. Potency, µM (titrated, usually from 57.5 µM), for inactives: at the top dose activity, negative = inhibition, actives largely listed as inhibitors. 350 compounds, 10% hits; also: potency is read from the fitted curve at half-maximal effect
Starred values were filed as active, the others as inactive; ? = inconclusive; / = no result shown; [ ] = remark or other dose. Unless noted, calls follow the shape of the dose curve; as a rule, active = well fitted curve in the direction sought with a large enough effect; inconclusive = small, poorly fitted or top-dose-only effect, or another doubt; inactive = no such curve, though single readings can be large; an effect the other way counts as inactive or inconclusive. % is scaled to controls: 0 for no effect and ±100 for the full control effect.

SMILES	ELG1 DNA repair	TSHR antag	FBPA coupling cs	VP16 counter	RORgamma inh	ELG1-Luc inh	ELG1 MMS Luc	ELG1 5FU viab	ELG1 MMS cell	ELG1 unstim viab	others
Nc1cc(=O)[nH]c(SCc2ccc(Cl)cc2Cl)n1	4.1µM*	-9	0	?	2%	-12%	2.8µM*	6%	4µM*	-7%
c1ccc(-n2ncc3c(NC4CCCCCC4)ncnc32)cc1	?	-12	-21	-6%	-6%	/	/	/	/	/
Cc1ccc(C(=O)N2CCCC(C(=O)Nc3cccc(-c4ccc(F)cc4)c3)C2)cn1 (stereo unspecified)	0%	-1	-1	0%	37%	/	/	/	/	/
O=C(/C=C/c1ccc(F)cc1)NC(=S)NNC(=O)c1cnccn1	2.3µM*	-11	2	1%	-19%	?	20µM*	-8%	-14%	-13%
C/C(=C\CNc1ncnc2c1ncn2[C@@H]1O[C@H](CO)[C@@H](O)[C@H]1O)CO	/	/	2	-7%	-16%	/	/	/	/	/
O=C(CSCC(=O)N1CCN(c2ccccc2)CC1)Nc1nc(-c2ccc(Cl)s2)cs1	?	-39	0	8%	?	/	/	/	/	?	ELG1 FLuc counter=17%;FLuc enzyme=-3%
COC(=O)N/N=C(\C)c1cccs1	?	-14	0	-9%	8%	/	/	/	/	/
COc1cc(C)c2c(=O)cc(-c3ccccc3)oc2c1	/	/	0	6%	14%	/	/	/	/	-6%
CCN(CC)CCCNc1nc2ccccc2c2nc(-c3ccncc3)nn12	0%	-4	2	-9%	-15%	/	/	/	/	/
COc1ccc(-c2nc3c(c(SCC(=O)N4CCOCC4)n2)Cc2c(CO)cnc(C)c2O3)cc1	1.3µM*	-135*	-3	-19%	-38%	3.5µM*	?	6%	-2%	-16%	ELG1 FLuc counter=20%;FLuc enzyme=0%
CC(=O)c1ccc(OCc2cc(C(=O)NC(C)CCn3cccn3)no2)cc1 (stereo unspecified)	?	-1	2	/	/	/	/	/	/	/
Cc1ccc(S(=O)(=O)NNC(=O)c2ccc(NC(=O)C3CC3)cc2)cc1	-2%	10	/	-10%	-5%	/	/	/	/	/
COc1ccc(/C=C(/NC(=O)c2cccc([N+](=O)[O-])c2)C(=O)O)cc1OC	6%	12	8	1%	0%	/	/	/	/	/
CCNc1nc2c(c(=O)[nH]c(=O)n2C)n1CC(C)C	19%	-4	-1	1%	-23%	/	/	/	/	/
CCn1c2ccccc2c2cc(N)ccc21	-1%	1	-9	-7%	-5%	/	/	/	/	/
COc1ccc2c(c1OC)C(=O)N1c3ccccc3C(=O)N(c3ccc(F)cc3)C21 (stereo unspecified)	?	-12	6	1%	-12%	5µM*	7.9µM*	-2%	?	?	ELG1 FLuc counter=?;FLuc enzyme=-3%
COc1ccc(CSc2nc(O)cc(=O)n2CC(C)C)cc1F	6%	12	1	-20%	18%	/	/	/	/	/
COc1ccc(/C=N/n2c(N)c(S(=O)(=O)c3cccs3)c3nc4ccccc4nc32)cc1OC	2.6µM*	3	1	3%	0%	3.1µM*	16%	?	-1%	-5%
Cc1sc2ncnc(N3CCC(C(=O)Nc4ccc(S(N)(=O)=O)cc4)CC3)c2c1C	4.1µM*	-11	/	/	/	7.1µM*	20µM*	?	8%	?
Cc1ccc(-n2cc(C(=O)c3cc(Cl)ccc3O)cc(C#N)c2=O)cc1	-7%	-8	-2	?	?	/	/	/	/	/
COc1ccc(-n2c(C)c([N+](=O)[O-])c3ccc(O)c(CN(C)C)c32)cc1	0.92µM*	-1	1	-28%	-10%	1.4µM*	2.5µM*	-2%	6%	?	ELG1 FLuc counter=?;FLuc enzyme=6%
COc1cccc(NS(=O)(=O)c2ccc3c(c2)CCN3C(C)=O)c1	2.1µM*	-5	4	16µM*	?	?	6.3µM*	-6%	4.4µM*	?
Cc1ccc(OCC(=O)N(Cc2ccccc2)c2c(N)n(Cc3ccccc3)c(=O)[nH]c2=O)c(C)c1	-3%	2	/	/	/	/	/	/	/	/
Oc1ccccc1-c1cc(-c2ccccc2)n[nH]1	?	-22	/	/	/	/	/	/	/	-2%
N#Cc1ccsc1NC(=O)CSc1nncs1	?	-4	/	/	/	/	/	/	/	-16%
O=C(CSc1nnc(-c2cccnc2)o1)Nc1ccccn1	?	-6	0	9%	27%	/	/	/	/	?	ELG1 FLuc counter=193%;FLuc enzyme=-3%
Fc1ccccc1-c1csc(=Nc2cccnc2)n1CCCn1ccnc1	10µM*	-6	-2	-17%	?	13µM*	20µM*	1%	22µM*	?	ELG1 FLuc counter=16%;FLuc enzyme=?
CN(C(=O)c1sc2nc(N3CCOCC3)c3c(c2c1N)CCCC3)c1ccccc1	13µM*	-15	1	-10%	1%	16µM*	22µM*	?	2%	-17%	ELG1 FLuc counter=-3%;FLuc enzyme=3%
COc1ccc(-c2nc(-c3ccncc3)no2)cc1OC	?	-16	1	-4%	32%	/	/	/	/	/
